Measured values reported in paper PMC4336329 (PLoS ONE, 2015).
Among all 310,000 compounds or so, about 14,000 (4.5%) showed an effect of 50% or more. The effect is printed as a negative number. This excerpt belongs to a sample that is enriched for strong results.

What follows are molecules tested against human ether-à-go-go-related gene (hERG) potassium channel (human, UniProt Q12809) (assay: primary screen, population patch clamp on CHO cells stably expressing hERG; higher = less effect of the substance).
Chain of human ether-à-go-go-related gene (hERG) potassium channel (Q12809 whole entry, looked up): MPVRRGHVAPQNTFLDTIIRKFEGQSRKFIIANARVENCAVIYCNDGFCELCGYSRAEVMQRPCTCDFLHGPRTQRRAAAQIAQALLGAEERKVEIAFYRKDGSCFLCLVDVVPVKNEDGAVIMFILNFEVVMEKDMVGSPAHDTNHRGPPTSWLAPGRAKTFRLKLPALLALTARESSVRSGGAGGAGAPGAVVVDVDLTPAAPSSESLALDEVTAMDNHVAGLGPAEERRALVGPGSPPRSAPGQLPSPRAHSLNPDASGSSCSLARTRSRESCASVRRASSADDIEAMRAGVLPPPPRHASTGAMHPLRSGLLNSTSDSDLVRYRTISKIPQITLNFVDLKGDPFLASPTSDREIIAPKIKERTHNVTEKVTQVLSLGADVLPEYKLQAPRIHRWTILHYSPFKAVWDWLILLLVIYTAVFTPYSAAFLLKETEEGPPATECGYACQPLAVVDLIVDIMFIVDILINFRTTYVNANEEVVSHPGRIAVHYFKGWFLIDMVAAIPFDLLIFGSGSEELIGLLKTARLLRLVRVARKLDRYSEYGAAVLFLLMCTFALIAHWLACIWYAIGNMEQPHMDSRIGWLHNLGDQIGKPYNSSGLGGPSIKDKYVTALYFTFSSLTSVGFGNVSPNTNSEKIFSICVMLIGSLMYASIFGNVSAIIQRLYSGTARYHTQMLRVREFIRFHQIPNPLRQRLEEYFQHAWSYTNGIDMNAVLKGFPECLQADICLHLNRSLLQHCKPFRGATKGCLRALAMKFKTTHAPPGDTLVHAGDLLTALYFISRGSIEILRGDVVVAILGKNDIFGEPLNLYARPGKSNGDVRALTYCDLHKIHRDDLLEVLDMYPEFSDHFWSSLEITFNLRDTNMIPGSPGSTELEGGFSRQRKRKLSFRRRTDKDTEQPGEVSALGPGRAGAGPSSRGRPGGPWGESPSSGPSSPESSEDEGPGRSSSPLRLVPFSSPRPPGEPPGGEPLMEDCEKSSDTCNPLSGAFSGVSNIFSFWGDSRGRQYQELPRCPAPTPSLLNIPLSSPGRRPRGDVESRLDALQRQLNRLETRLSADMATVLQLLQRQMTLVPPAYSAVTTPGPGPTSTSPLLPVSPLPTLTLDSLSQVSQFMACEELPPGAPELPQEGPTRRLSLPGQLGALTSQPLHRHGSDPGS
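Note: peak tail current of the secondary pulse compared with the same well before compound.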

SMILES | hERG current change (%, negative = inhibition) at 10uM
CCN1CCc2c(OCC(=O)N3CCCCC3)cccc2C1=O | 5.33%
O=C(N/N=C/c1ccc(Cl)cc1Cl)c1cccc(F)c1 | -10.5%
Cc1ccc(NC(=O)/C=C\C(=O)O)c([N+](=O)[O-])c1 | 21.4%
COc1ccc(NC(=O)COc2cccc(-n3cnnn3)c2)cc1Cl | 24%
COC(=O)C1=C(N)Oc2cc(C)n(CC3CCCO3)c(=O)c2C1c1ccc(Cl)cc1 (centres unmarked) | -8.41%
Cc1ccc2c(CN3CCCCC3)cc(=O)oc2c1 | -16.1%
Cc1ccn2cc(-c3cnoc3C)nc2c1 | 6.49%
COc1ccc(NC(=S)NCCN2CCC(C)CC2)cc1 | -46%
CN(CC(=O)N1CCN(c2ccc(F)cc2)CC1)S(=O)(=O)c1ccc2c(c1)c(=O)n(C)c(=O)n2C | -0.425%
CN(CC(=O)Nc1ccc(C#N)cc1)Cc1ccc(Cl)c(Cl)c1 | -60.8%
CN(CC(=O)Nc1c(Cl)cccc1Cl)C(=O)c1ccc(-n2cncn2)c([N+](=O)[O-])c1 | 5.71%
COC(=O)C1=CNC=C(C(=O)OC)C1c1ccc(Cl)cc1 | -8.91%
CCS(=O)(=O)c1ccc2oc(Nc3ccc(OC)c(OC)c3)nc2c1 | 8.05%
O=C(c1ccc(-c2ccccc2)c(F)c1)C1CCCN(CCCn2cccn2)C1 (centres unmarked) | -69.6%
O=C(COc1coc(CN2CCN(c3ccccc3)CC2)cc1=O)Nc1ccccc1F | -3.41%
CC(=O)N=c1c(C#N)cc2c(=O)n3cccc(C)c3nc2n1Cc1ccco1 | -35.3%
OCCC1CN(C2CCN(c3ccccc3F)CC2)CCN1Cc1ccccc1 (centres unmarked) | -61.8%
CC1CCN(c2nc3ccc(C(=O)O)cc3s2)CC1 | 22.8%
NC(=O)CC1Nc2cccc3cccc(c23)NC1=O (centres unmarked) | 8.93%
O=C(Cc1ccccc1)Nc1c2c(nn1-c1cccc(Cl)c1)CS(=O)(=O)C2 | -76.2%
CCN(C(=O)[C@@H]1CCCN1C(=O)c1cccs1)c1nc2cc(Cl)ccc2s1 | -36%
OCC[C@H]1C[C@H](O)[C@@H](O)[C@]2(OCc3ccccc32)O1 | 11.9%
Cc1[nH]c2ccccc2c1C(c1ccncc1)N1CCN(c2ccccn2)CC1 (centres unmarked) | 8.61%
CCOC(=O)c1c(C)[nH]c(C(=O)COC(=O)C23CC4CC(CC(Cl)(C4)C2)C3)c1C | 11.6%
COC(=O)Nc1nn(-c2ccc(C)cc2)c(=O)c(C#N)c1C | 11.2%
Cc1oc(-c2ccccc2F)nc1CS(=O)CC(=O)NCc1ccccn1 (centres unmarked) | -0.614%
